# In PubChem BioAssay (NCI):
# The panel holds about 79,000 compounds, 15% with a hit somewhere; the sample as a whole holds those more often. A number with no mark means an inactive call. Active and inactive are the calls of the source. No stated cut-off is given here; in the data, active means growth inhibition above about 70%; inactive means the rest.
# Key:
# [1] = NCI Yeast Anticancer Drug Screen. Data for the rad52 strain (AID 147);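 further: 0% = growth of vehicle-treated control cultures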; conditions: S. cerevisiae rad52 mutant growth inhibition, hits give high values
# Summary of the method: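 Screen used a yeast mutant impaired in DNA repair. After compound exposure, growth was measured. Values reflect inhibition compared with vehicle-treated cells.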
# [2] = NCI Yeast Anticancer Drug Screen. Data for the wt1 strain (AID 149);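 further: 0% = growth of vehicle-treated wt1 cultures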; conditions: S. cerevisiae wt1 strain (SPY 50644) growth inhibition, hits give high values
# Summary of the method: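 wt1 yeast, compound-treated; % growth inhibition vs vehicle control.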
# [3] = NCI Yeast Anticancer Drug Screen. Data for the rad50EPP+ strain (AID 151);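 further: 0% = growth of vehicle-treated control cultures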; conditions: S. cerevisiae rad50 mutant strain, hits give high values
# Summary of the method: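 Exposing the rad50EPP+ strain to each compound, growth was compared with vehicle-only cultures to give inhibition.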
# [4] = NCI Yeast Anticancer Drug Screen. Data for the mgt1 strain (AID 153); conditions: S. cerevisiae mgt1 mutant growth inhibition, hits give high values
# Summary of the method: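 Genetically defined yeast (mgt1) treated with compound; inhibition of growth expressed against vehicle-treated controls.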
# [5] = NCI Yeast Anticancer Drug Screen. Data for the rad50 strain (AID 155);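 further: 0% = growth of vehicle-only cultures of the same strain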; conditions: S. cerevisiae rad50 strain growth inhibition, hits give high values
# Summary of the method: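 Genetically altered yeast (DNA repair pathway); compound treatment; growth inhibition vs vehicle ctrl.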
# [6] = NCI Yeast Anticancer Drug Screen. Data for the mec2-1 strain (AID 157); conditions: S. cerevisiae mec2-1 strain, hits give high values
# Summary of the method: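 Readout is yeast growth inhibition, normalised to vehicle-treated controls, in the mec2-1 strain exposed to compound.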
# [7] = NCI Yeast Anticancer Drug Screen. Data for the rad14 strain (AID 159);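 further: 0% = growth of vehicle-treated control cultures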; conditions: S. cerevisiae rad14 strain growth inhibition, hits give high values
# Summary of the method: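 Test compounds were applied to a repair-deficient yeast strain. Its growth was then compared with that of cultures given vehicle alone, and inhibition was expressed relative to those controls.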
# [8] = NCI Yeast Anticancer Drug Screen. Data for the sgs1 mgt1 strain (AID 161);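 further: 0% = growth of cultures given vehicle only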; conditions: S. cerevisiae sgs1 mgt1 strain, hits give high values
# Summary of the method: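 Yeast cells carrying a defined DNA-repair defect were exposed to test compounds. Growth inhibition was measured relative to vehicle-treated controls.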
# [9] = NCI Yeast Anticancer Drug Screen. Data for the CLN2oe strain (AID 163);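 further: 0% = growth of vehicle-only control cultures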; conditions: S. cerevisiae CLN2oe strain, hits give high values
# Summary of the method: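 Values reflect how much compound exposure reduced yeast growth, referenced to vehicle-exposed cells. Assay organism is a strain with a defined genetic change affecting cell-cycle control.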
# [10] = NCI Yeast Anticancer Drug Screen. Data for the cln2 rad14 strain (AID 165);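 further: 0% = growth equal to vehicle treated cultures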; conditions: S. cerevisiae cln2 rad14 strain, hits give high values
# Summary of the method: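 Relative to vehicle controls, growth inhibition of compound-treated cln2 rad14 yeast was recorded.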
# [11] = NCI Yeast Anticancer Drug Screen. Data for the bub3 strain (AID 167); conditions: S. cerevisiae bub3 mutant strain, hits give high values
# Summary of the method: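 Yeast carrying a defined mutation is treated with each compound, and growth is compared with that of vehicle-exposed cells to give inhibition.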
# [12] = NCI Yeast Anticancer Drug Screen. Data for the wt2 strain (AID 169);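 further: 0% = growth of vehicle-treated yeast cultures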; conditions: S. cerevisiae wt2 strain growth inhibition, hits give high values
# Summary of the method: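 Values express reduction in yeast growth under compound treatment, referenced to vehicle-treated cells.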
# [13] = NCI Yeast Anticancer Drug Screen. Data for the mlh1 strain (AID 171);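 further: 0% = growth of vehicle-treated control cultures of the same strain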; conditions: S. cerevisiae mlh1 strain growth inhibition, hits give high values
# Summary of the method: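 Steps: expose the defined-mutant yeast strain to compound; expose a parallel culture to vehicle; measure growth; express compound effect as inhibition relative to the vehicle culture.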
# [14] = NCI Yeast Anticancer Drug Screen. Data for the sgs1 strain (AID 173);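 further: 0% = growth of vehicle-only control cultures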; conditions: S. cerevisiae sgs1 mutant, hits give high values
# Summary of the method: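 Treat defined-mutant yeast with compound; measure growth; calculate inhibition relative to vehicle-treated cells.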
# [15] = NCI Yeast Anticancer Drug Screen. Data for the mlh1 rad18 strain (AID 175); conditions: S. cerevisiae mlh1 rad18 strain growth inhibition, hits give high values
# Summary of the method: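 Test agents were incubated with a yeast strain of defined genotype (DNA damage repair defect). Inhibition of growth was derived by comparison with vehicle-exposed cultures.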
# [16] = NCI Yeast Anticancer Drug Screen. Data for the rad18 strain (AID 177); conditions: S. cerevisiae rad18 mutant growth inhibition, hits give high values
# Summary of the method: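 A genetically defined yeast mutant impaired in DNA damage repair was treated with test compounds, then its growth was measured against cultures receiving vehicle alone.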
# [17] = at 5.0 µM (retest, dose inferred, filed as 0.5)
# [18] = at 50.0 µM (retest, dose inferred, filed as 5.0)
smiles,measurement,setting,value
NC(=S)N1N=C2c3ccccc3CC[C@@H]2[C@@H]1c1ccccc1,growth inhibition,[1]; at 1.2 µM,-34%
same,growth inhibition,[1]; at 3.7 µM,-17%
same,growth inhibition,[1]; at 11.0 µM,-8%
same,growth inhibition,[1]; at 33.0 µM,7%
same,growth inhibition,[1]; at 100.0 µM,77% (active)
same,growth inhibition,[2]; at 1.2 µM,11%
same,growth inhibition,[2]; at 3.7 µM,2%
same,growth inhibition,[2]; at 11.0 µM,2%
same,growth inhibition,[2]; at 33.0 µM,9%
same,growth inhibition,[2]; at 100.0 µM,67%
same,growth inhibition,[3]; at 1.2 µM,-31%
same,growth inhibition,[3]; at 3.7 µM,-36%
same,growth inhibition,[3]; at 11.0 µM,-49%
same,growth inhibition,[3]; at 33.0 µM,-40%
same,growth inhibition,[3]; at 100.0 µM,-23%
same,growth inhibition,[4]; at 1.2 µM,-17%
same,growth inhibition,[4]; at 3.7 µM,-29%
same,growth inhibition,[4]; at 11.0 µM,-19%
same,growth inhibition,[4]; at 33.0 µM,15%
same,growth inhibition,[4]; at 100.0 µM,88% (active)
same,growth inhibition,[5]; at 1.2 µM,-13%
same,growth inhibition,[5]; at 3.7 µM,-2%
same,growth inhibition,[5]; [17],35%
same,growth inhibition,[5]; at 11.0 µM,-1%
same,growth inhibition,[5]; at 33.0 µM,15%
same,growth inhibition,[5]; [18],79% (active)
same,growth inhibition,[5]; at 50.0 µM,75.6% (active)
same,growth inhibition,[5]; at 100.0 µM,86% (active)
same,growth inhibition,[6]; at 1.2 µM,-10%
same,growth inhibition,[6]; at 3.7 µM,-13%
same,growth inhibition,[6]; [17],-16%
same,growth inhibition,[6]; at 11.0 µM,-3%
same,growth inhibition,[6]; at 33.0 µM,13%
same,growth inhibition,[6]; [18],77% (active)
same,growth inhibition,[6]; at 50.0 µM,64.4%
same,growth inhibition,[6]; at 100.0 µM,73% (active)
same,growth inhibition,[7]; at 1.2 µM,-36%
same,growth inhibition,[7]; at 3.7 µM,-33%
same,growth inhibition,[7]; at 11.0 µM,-25%
same,growth inhibition,[7]; at 33.0 µM,2%
same,growth inhibition,[7]; at 100.0 µM,84% (active)
same,growth inhibition,[8]; [17],8%
same,growth inhibition,[8]; [18],82% (active)
same,growth inhibition,[8]; at 50.0 µM,83% (active)
same,growth inhibition,[9]; at 1.2 µM,-28%
same,growth inhibition,[9]; at 3.7 µM,-27%
same,growth inhibition,[9]; at 11.0 µM,-25%
same,growth inhibition,[9]; at 33.0 µM,-10%
same,growth inhibition,[9]; at 100.0 µM,73% (active)
same,growth inhibition,[10]; [17],-4%
same,growth inhibition,[10]; [18],55%
same,growth inhibition,[10]; at 50.0 µM,67.2%
same,growth inhibition,[11]; at 1.2 µM,-4%
same,growth inhibition,[11]; at 3.7 µM,11%
same,growth inhibition,[11]; [17],27%
same,growth inhibition,[11]; at 11.0 µM,-4%
same,growth inhibition,[11]; at 33.0 µM,34%
same,growth inhibition,[11]; [18],86% (active)
same,growth inhibition,[11]; at 50.0 µM,77.1% (active)
same,growth inhibition,[11]; at 100.0 µM,90% (active)
same,growth inhibition,[12]; at 1.2 µM,-17%
same,growth inhibition,[12]; at 3.7 µM,-5%
same,growth inhibition,[12]; at 11.0 µM,-2%
same,growth inhibition,[12]; at 33.0 µM,25%
same,growth inhibition,[12]; at 100.0 µM,86% (active)
same,growth inhibition,[13]; at 1.2 µM,-31%
same,growth inhibition,[13]; at 3.7 µM,-25%
same,growth inhibition,[13]; at 11.0 µM,-8%
same,growth inhibition,[13]; at 33.0 µM,23%
same,growth inhibition,[13]; at 100.0 µM,88% (active)
same,growth inhibition,[14]; at 1.2 µM,6%
same,growth inhibition,[14]; at 3.7 µM,13%
same,growth inhibition,[14]; at 11.0 µM,27%
same,growth inhibition,[14]; at 33.0 µM,68%
same,growth inhibition,[14]; at 100.0 µM,89% (active)
same,growth inhibition,[15]; [17],-15%
same,growth inhibition,[15]; [18],81% (active)
same,growth inhibition,[15]; at 50.0 µM,74.5% (active)
same,growth inhibition,[16]; at 1.2 µM,-25%
same,growth inhibition,[16]; at 3.7 µM,-21%
same,growth inhibition,[16]; at 11.0 µM,-11%
same,growth inhibition,[16]; at 33.0 µM,14%
same,growth inhibition,[16]; at 100.0 µM,66%
CC(C)[Si]1(C(C)C)OCC2OC(n3cnc4c(N)ncnc43)C(N)C2O[Si](C(C)C)(C(C)C)O1 (stereo unspecified),growth inhibition,[1]; at 1.2 µM,3%
same,growth inhibition,[1]; at 3.7 µM,9%
same,growth inhibition,[1]; at 11.0 µM,32%
same,growth inhibition,[1]; at 33.0 µM,98% (active)
same,growth inhibition,[1]; at 100.0 µM,98% (active)
same,growth inhibition,[2]; at 1.2 µM,5%
same,growth inhibition,[2]; at 3.7 µM,11%
same,growth inhibition,[2]; at 11.0 µM,34%
same,growth inhibition,[2]; at 33.0 µM,98% (active)
same,growth inhibition,[2]; at 100.0 µM,98% (active)
same,growth inhibition,[3]; at 1.2 µM,10%
same,growth inhibition,[3]; at 3.7 µM,20%
same,growth inhibition,[3]; at 11.0 µM,15%
same,growth inhibition,[3]; at 33.0 µM,24%
same,growth inhibition,[3]; at 100.0 µM,89% (active)
same,growth inhibition,[4]; at 1.2 µM,19%
same,growth inhibition,[4]; at 3.7 µM,16%
same,growth inhibition,[4]; at 11.0 µM,20%
same,growth inhibition,[4]; at 33.0 µM,98% (active)
same,growth inhibition,[4]; at 100.0 µM,98% (active)
same,growth inhibition,[5]; at 1.2 µM,7%
same,growth inhibition,[5]; at 3.7 µM,10%
same,growth inhibition,[5]; [17],38%
same,growth inhibition,[5]; at 11.0 µM,41%
same,growth inhibition,[5]; at 33.0 µM,98% (active)
same,growth inhibition,[5]; [18],98% (active)
same,growth inhibition,[5]; at 50.0 µM,89.8% (active)
same,growth inhibition,[5]; at 100.0 µM,98% (active)
same,growth inhibition,[6]; at 1.2 µM,19%
same,growth inhibition,[6]; at 3.7 µM,-5%
same,growth inhibition,[6]; [17],14%
same,growth inhibition,[6]; at 11.0 µM,14%
same,growth inhibition,[6]; at 33.0 µM,98% (active)
same,growth inhibition,[6]; [18],99% (active)
same,growth inhibition,[6]; at 50.0 µM,90.4% (active)
same,growth inhibition,[6]; at 100.0 µM,98% (active)
same,growth inhibition,[7]; at 1.2 µM,-1%
same,growth inhibition,[7]; at 3.7 µM,1%
same,growth inhibition,[7]; at 11.0 µM,13%
same,growth inhibition,[7]; at 33.0 µM,98% (active)
same,growth inhibition,[7]; at 100.0 µM,98% (active)
same,growth inhibition,[8]; [17],7%
same,growth inhibition,[8]; [18],99% (active)
same,growth inhibition,[8]; at 50.0 µM,88.8% (active)
same,growth inhibition,[9]; at 1.2 µM,14%
same,growth inhibition,[9]; at 3.7 µM,2%
same,growth inhibition,[9]; at 11.0 µM,5%
same,growth inhibition,[9]; at 33.0 µM,97% (active)
same,growth inhibition,[9]; at 100.0 µM,98% (active)
same,growth inhibition,[10]; [17],18%
same,growth inhibition,[10]; [18],99% (active)
same,growth inhibition,[10]; at 50.0 µM,89.3% (active)
same,growth inhibition,[11]; at 1.2 µM,-3%
same,growth inhibition,[11]; at 3.7 µM,-10%
same,growth inhibition,[11]; [17],-26%
same,growth inhibition,[11]; at 11.0 µM,9%
same,growth inhibition,[11]; at 33.0 µM,97% (active)
same,growth inhibition,[11]; [18],99% (active)
same,growth inhibition,[11]; at 50.0 µM,86.5% (active)
same,growth inhibition,[11]; at 100.0 µM,98% (active)
same,growth inhibition,[12]; at 1.2 µM,-50%
same,growth inhibition,[12]; at 3.7 µM,-34%
same,growth inhibition,[12]; at 11.0 µM,93% (active)
same,growth inhibition,[12]; at 33.0 µM,98% (active)
same,growth inhibition,[12]; at 100.0 µM,97% (active)
same,growth inhibition,[13]; at 1.2 µM,3%
same,growth inhibition,[13]; at 3.7 µM,14%
same,growth inhibition,[13]; at 11.0 µM,32%
same,growth inhibition,[13]; at 33.0 µM,97% (active)
same,growth inhibition,[13]; at 100.0 µM,98% (active)
same,growth inhibition,[14]; at 1.2 µM,6%
same,growth inhibition,[14]; at 3.7 µM,5%
same,growth inhibition,[14]; at 11.0 µM,19%
same,growth inhibition,[14]; at 33.0 µM,97% (active)
same,growth inhibition,[14]; at 100.0 µM,98% (active)
same,growth inhibition,[15]; [17],47%
same,growth inhibition,[15]; [18],99% (active)
same,growth inhibition,[15]; at 50.0 µM,87.4% (active)
same,growth inhibition,[16]; at 1.2 µM,-8%
same,growth inhibition,[16]; at 3.7 µM,2%
same,growth inhibition,[16]; at 11.0 µM,22%
same,growth inhibition,[16]; at 33.0 µM,97% (active)
same,growth inhibition,[16]; at 100.0 µM,97% (active)
